Screening data (PubChem BioAssay)
The list is not random: actives were taken first. Their share in the collection is about 19%.
ELG1 DNA repair = inhibitors of ELG1-dependent DNA repair in HEK293T cells; HEK293T ELG1-luciferase reporter, luminescence, 16 h; DNA damage induced by 5-fluorouridine; Potency, µM (top dose mostly 46.1 µM), without a hit: at the top dose activity change, negative = inhibition, usual class: inhibitors; 2.3% of 330,000 active; AID 504467; also: potency is read from the fitted curve at half-maximal effect; nearly all actives have a fitted effect of over 55% in size
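Reporter activity after DNA damage by 5-fluorouridine is monitored. Compound-treated cells incubate 16 hr at 37 °C, then ONE-Glo is added for 30 min before luminescence reading.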
TDP1 cell noCPT = qHTS for Inhibitors of human tyrosyl-DNA phosphodiesterase 1 (TDP1): qHTS in cells in absence of CPT | DT40 Tdp1-/- hTDP1 cells, no CPT, ATP luminescence, 48 h | Potency, µM (titrated, usually from 46.2 µM), for inactives: top-dose activity change, negative = growth inhibition, hits mostly inhibitors | 15% of 420,000 active | AID 686978, 2013; also: potency is read from the fitted curve at half-maximal effect; nearly all actives have a fitted effect of over 55% in size
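Growth of hTDP1-complemented DT40 Tdp1-knockout cells is measured by ATP luminescence after at least 48 hr compound exposure at 37 °C, with DMSO substituting for the 20 nM CPT used in the parallel screen.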
DT40 TDP1 CPT = DT40-hTDP1 cell growth loss with CPT | chicken DT40 Tdp1-/-;hTDP1 cells + 20 nM CPT, ATP luminescence, 48 h | Potency, µM (doses to about 46.2 µM), inactives show at the highest dose activity change, negative = growth inhibition, actives largely listed as inhibitors | 12% of 420,000 active | AID 686979; also: potency is read from the fitted curve at half-maximal effect; nearly all actives have a fitted effect of over 55% in size
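Cell growth measured by CellTiter-Glo luminescence after a minimum 48 h, 37 C compound exposure with 20 nM CPT in Tdp1-knockout DT40 cells stably expressing hTDP1, seeded 400/well; qHTS titration format.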
HT1080NT lethal = kills 2HG-producing HT-1080-NT fibrosarcoma cells | HT-1080-NT fibrosarcoma viability, CellTiter-Glo ATP luminescence, 48 h | Potency, µM (highest dose often 46.1 µM), for the others: at the top dose activity, negative = less viability, hits mostly cytotoxic | 1.6% of 360,000 active;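 also: NT is the 2HG producing partner of a matched IDH1 knockdown line; potency is read from the fitted curve at half-maximal effect; 0% = DMSO-treated cells and -100% = media-only wells without cells; nearly all actives have a fitted effect of over 55% in size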
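Read-out is CellTiter-Glo luminescence after 10 minutes at room temperature, following 48 hours' compound treatment of HT-1080-NT cells (750 cells/well, RPMI, 5% FBS, 37 degrees C).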
HT1080 IDH1KD tx = kills HT-1080 cells with IDH1 knockdown | Potency, µM (doses to about 46.1 µM), inactives show at the highest dose activity, negative = toxicity, actives largely listed as cytotoxic | 2% of 360,000 active | HT-1080 IDH1 knockdown viability, ATP luminescence, 48 h | AID 686971;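 also: potency is read from the fitted curve at half-maximal effect; 0% = DMSO wells and -100% = cell-free medium wells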
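CellTiter-Glo luminescence after 48 h compound exposure at 37 degrees C of IDH1-knockdown HT-1080 cells in 5% FBS RPMI. %Activity scaled between DMSO wells and cell-free media wells, with curves fitted and assigned curve classes.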
IL1B secr inh = inhibitors of inflammasome signaling (IL-1 beta secretion); activity change, % at 57.5 µM; AID 743279; THP-1 LPS/ATP IL-1B secretion, AlphaLISA, 16 h; stronger effect = lower value; 4.7% of 360,000 active; in the data active = activity change below about -50%; inconclusive = mostly about -30% to -49%
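Secreted IL-1B measured by AlphaLISA bead assay after 16 h compound exposure of THP-1 cells; compounds (final up to 57.5 uM) added 1 h before LPS (250 ng/mL) and ATP (1.25 mM) stimulation; lower signal means less secretion.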
Numbers without * were called inactive. Unless noted, calls follow the shape of the dose curve; as a rule, active = well fitted curve in the direction sought with a large enough effect; inconclusive = small, poorly fitted or top-dose-only effect, or another doubt; inactive = no such curve, though single readings can be large; an effect the other way counts as inactive or inconclusive. Unless noted, % is scaled to controls: 0 for no effect and ±100 for the full control effect.

Results for C[C@@]12CCC3[C@@](CCC4[C@@]3(C)CCC[C@@]4(C)C(=O)O)(CC1=O)C2 (stereo not given in full) ?
ELG1 DNA repair: 12%; TDP1 cell noCPT: -14%; DT40 TDP1 CPT: 2%; HT1080NT lethal: 10%; HT1080 IDH1KD tx: 3%; IL1B secr inh: 46

Results for C/C(=N\NC(=O)c1ccccc1OCc1ccc(F)cc1)c1ccccn1 ?
ELG1 DNA repair: inconclusive; TDP1 cell noCPT: 5.2µM*; DT40 TDP1 CPT: 4.6µM*; HT1080NT lethal: inconclusive; HT1080 IDH1KD tx: inconclusive; IL1B secr inh: 52

Results for CCCCC(CC)CNC(=O)CCCCCn1c(=O)[nH]c2ccsc2c1=O (stereo not given) ?
TDP1 cell noCPT: 23µM*; DT40 TDP1 CPT: inconclusive

How did COc1cccc(CNC(=O)c2oc3c(c2C)-c2nn(Cc4cccc(Cl)c4)cc2CC3)c1OC do in these assays?
TDP1 cell noCPT: 21µM*; DT40 TDP1 CPT: 16µM*

What do the screens show for `COc1cc(/C=C/C(=O)OCC(=O)NC2CCCCCCC2)ccc1O`?
ELG1 DNA repair: 2%; TDP1 cell noCPT: -27%; DT40 TDP1 CPT: -23%; HT1080NT lethal: 0%; HT1080 IDH1KD tx: 0%; IL1B secr inh: 9

What do the screens show for `O=C(/C=C/c1ccco1)Nc1ccccn1`?
ELG1 DNA repair: inconclusive; TDP1 cell noCPT: 3.3µM*; DT40 TDP1 CPT: 3.3µM*; HT1080NT lethal: inconclusive; HT1080 IDH1KD tx: inconclusive; IL1B secr inh: 59

What do the screens show for `CC(C)(C)CC(C)(C)N=C1Nc2cc(Cl)c(Cl)cc2NC12C[C@H]1CCC(=O)N3CC[C@@H](C2)[C@@H]13` (stereo not given in full)?
TDP1 cell noCPT: inconclusive; DT40 TDP1 CPT: inconclusive; HT1080NT lethal: -16%; HT1080 IDH1KD tx: -6%; IL1B secr inh: -64*

How did CCc1cccc(C)c1NC(=S)NCc1ccc2[nH]c(C)cc2c1 do in these assays?
ELG1 DNA repair: inconclusive; TDP1 cell noCPT: 18µM*; DT40 TDP1 CPT: 23µM*; HT1080NT lethal: 1%; HT1080 IDH1KD tx: -17%; IL1B secr inh: -30

What do the screens show for `O=C(c1cccc(F)c1)N1CCC2(CCCN(Cc3ccccc3)C2)CC1`?
TDP1 cell noCPT: -28%; DT40 TDP1 CPT: 12%

How did O=C(CSc1nnc(CNc2ccc(F)cc2)o1)N1CCN(C(=O)c2ccco2)CC1 do in these assays?
ELG1 DNA repair: -9%; TDP1 cell noCPT: -15%; DT40 TDP1 CPT: inconclusive; HT1080NT lethal: -1%; HT1080 IDH1KD tx: 5%; IL1B secr inh: 10

What do the screens show for `Cc1cc(C)n(-c2ccc(C(=O)N3CCC(CO)(Cc4ccccc4)CC3)cc2)n1`?
ELG1 DNA repair: inconclusive; TDP1 cell noCPT: inconclusive; DT40 TDP1 CPT: 16µM*; HT1080NT lethal: inconclusive; HT1080 IDH1KD tx: -11%; IL1B secr inh: 0

Results for O=C(Nc1cccnc1)C1CCCN(S(=O)(=O)c2cccc3nsnc23)C1 (stereo not given) ?
ELG1 DNA repair: inconclusive; TDP1 cell noCPT: inconclusive; DT40 TDP1 CPT: -27%; HT1080NT lethal: -5%; HT1080 IDH1KD tx: -10%; IL1B secr inh: 4

How did N#CCC(=O)N/N=C\c1cccc(OC/C=C/c2ccccc2)c1 do in these assays?
ELG1 DNA repair: inconclusive; TDP1 cell noCPT: -3%; DT40 TDP1 CPT: -12%; HT1080NT lethal: -13%; HT1080 IDH1KD tx: -1%; IL1B secr inh: 15

What do the screens show for `CC(C)C(=O)Nc1nc2cc3c(cc2s1)OCCO3`?
ELG1 DNA repair: inconclusive; TDP1 cell noCPT: 15µM*; DT40 TDP1 CPT: 21µM*; HT1080NT lethal: -7%; HT1080 IDH1KD tx: -18%; IL1B secr inh: 4

Results for COc1ccc(-c2cc(C(=O)OCC(=O)N3CCCCC3)c3ccccc3n2)cc1OC ?
ELG1 DNA repair: 9.2µM*; TDP1 cell noCPT: 21µM*; DT40 TDP1 CPT: inconclusive; HT1080NT lethal: -3%; HT1080 IDH1KD tx: 10%; IL1B secr inh: 12

Results for Cc1cc(C)n2nc(-c3ccccc3)c(-c3ccccc3)c2n1 ?
ELG1 DNA repair: inconclusive; TDP1 cell noCPT: inconclusive; DT40 TDP1 CPT: inconclusive; HT1080NT lethal: 5%; HT1080 IDH1KD tx: 3%; IL1B secr inh: 7

What do the screens show for `COc1ccc(/C=C2\SC(=O)N(CCNC(=O)C3CSC4(C)CCC(=O)N34)C2=O)cc1` (stereo not given)?
ELG1 DNA repair: 23%; TDP1 cell noCPT: inconclusive; DT40 TDP1 CPT: -2%; HT1080NT lethal: 10%; HT1080 IDH1KD tx: 10%; IL1B secr inh: -6

Results for CCC1CSC(Nc2ccc(C(=O)/C=C/c3cccc(C)c3)cc2)=N1 (stereo not given) ?
ELG1 DNA repair: -6%; TDP1 cell noCPT: 15µM*; DT40 TDP1 CPT: 16µM*; HT1080NT lethal: inconclusive; HT1080 IDH1KD tx: inconclusive; IL1B secr inh: -87*

How did Cc1sc(NC(=O)C2=COCCO2)nc1-c1ccc(Br)cc1 do in these assays?
ELG1 DNA repair: inconclusive; TDP1 cell noCPT: inconclusive; DT40 TDP1 CPT: inconclusive; HT1080NT lethal: -9%; HT1080 IDH1KD tx: -15%; IL1B secr inh: -21

How did O=C(CCSCc1cnn(-c2ccccc2)c1-n1cccc1)NCc1ccccc1Cl do in these assays?
TDP1 cell noCPT: inconclusive; DT40 TDP1 CPT: 18µM*

What do the screens show for `COc1cc2c(cc1OC)/C(=C/C(=O)c1ccc(OC)c([N+](=O)[O-])c1)NCC2`?
ELG1 DNA repair: inconclusive; TDP1 cell noCPT: 18µM*; DT40 TDP1 CPT: inconclusive; HT1080NT lethal: -22%; HT1080 IDH1KD tx: inconclusive; IL1B secr inh: inconclusive

Results for COCCCNc1ncnc2c1nc1n2CCCC1 ?
ELG1 DNA repair: -3%; TDP1 cell noCPT: -4%; DT40 TDP1 CPT: -11%; HT1080NT lethal: -5%; HT1080 IDH1KD tx: -1%; IL1B secr inh: 73

How did COc1ccc(Br)cc1/C=N/NC(=O)C(c1ccncc1)N1CCOCC1 (stereo not given) do in these assays?
ELG1 DNA repair: -16%; TDP1 cell noCPT: 23µM*; DT40 TDP1 CPT: inconclusive; HT1080NT lethal: 6%; HT1080 IDH1KD tx: -3%; IL1B secr inh: 21

Results for Cn1c(=O)c(-c2cccs2)nc2cncnc21 ?
TDP1 cell noCPT: -21%; DT40 TDP1 CPT: 21%

What do the screens show for `Cn1cc(S(=O)(=O)N2CCCC2)cc1C(=O)N1CCN(c2cccc(Cl)c2)CC1`?
ELG1 DNA repair: inconclusive; TDP1 cell noCPT: inconclusive; DT40 TDP1 CPT: inconclusive; HT1080NT lethal: inconclusive; HT1080 IDH1KD tx: -26%; IL1B secr inh: -12
